Data reported in the supplement of paper PMC10037445.
“And” between values parts separate entries of the source, which are not always exact repeats. Equal entries are not always repeated. Over roughly 2,900 compounds, “NF-kB SEAP reporter activity, fold change vs agonist alone” has its median near 0.99; the highest 2% begin near 2.6. This is one part of a sample in which the highest values are shown more often than they occur.

Columns and labels:
RAW-Dual [1] = test: NF-kB SEAP reporter activity, fold change vs agonist alone; cytotoxicity flag (confluency mask): not cytotoxic; higher = enhanced NF-kB activity
Summary of the method: (§1)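 RAW-Dual macrophages were seeded in DMEM at 50,000 cells/well in 384-well plates, given 50 nL of library stock by pin tool, and given a PRR agonist 1 h later. Plates were held at 37 °C, 5% CO2 for 20 hours, after which supernatant was read for IRF by QuantiLuc luminescence and for NF-κB by QuantiBlue absorbance at 620 nm. Reporter activity is expressed as fold change over wells that received agonist alone. A well was called cytotoxic when IncuCyte confluency fell below 70% of agonist controls in both mask sets.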

RAW-Dual [2] = test: NF-kB SEAP reporter activity, fold change vs agonist alone; higher = enhanced NF-kB activity; conditions: library stock concentration (final ~1000-fold dilution): 10 mM
Summary of the method: as §1

RAW-Dual [3] = test: NF-kB SEAP reporter activity, fold change vs agonist alone; cytotoxicity flag (confluency mask): cytotoxic (confluency <70% of control); higher = enhanced NF-kB activity
Summary of the method: as §1

[4] = agonist: ODN 1826 (TLR9) 0.5 ug/mL
[5] = agonist: Pam2CSK4 (TLR2/6) 0.1 ug/mL
[6] = agonist: Pam3CSK4 (TLR2/1) 0.1 ug/mL
[7] = cytotoxicity flag (confluency mask): not cytotoxic, agonist: Imiquimod (TLR7) […]
[8] = cytotoxicity flag (confluency mask): not cytotoxic, agonist: MPLA (TLR4) […]
[9] = cytotoxicity flag (confluency mask): cytotoxic (confluency <70% of control), agonist: Imiquimod (TLR7) […]
[10] = cytotoxicity flag (confluency mask): cytotoxic (confluency <70% of control), agonist: MPLA (TLR4) […]

## COc1ccc(CNC(=O)CCl)cc1OC (library stock concentration (final ~1000-fold dilution): 10 mM)
RAW-Dual [1]; agonist: LPS (TLR4) 0.1 ug/mL
  NF-kB SEAP reporter activity: 0.67
RAW-Dual [1]; [4]
  NF-kB SEAP reporter activity: 0.674
RAW-Dual [1]; [5]
  NF-kB SEAP reporter activity: 0.728
RAW-Dual [1]; [6]
  NF-kB SEAP reporter activity: 0.679

## COc1cc(OC)c(C=CS(=O)(=O)Cc2ccc(OC)c(NCC(=O)O)c2)c(OC)c1 (library stock concentration (final ~1000-fold dilution): 10 mM)
RAW-Dual [1]; agonist: LPS (TLR4) 0.1 ug/mL
  NF-kB SEAP reporter activity: 4.24
RAW-Dual [1]; [4]
  NF-kB SEAP reporter activity: 3.24
RAW-Dual [1]; [5]
  NF-kB SEAP reporter activity: 2.21
RAW-Dual [1]; [6]
  NF-kB SEAP reporter activity: 2.56

## CC(=O)C1CCC2C3CCC4=CC(=O)CCC4(C)C3CCC12C (stereo not drawn)
RAW-Dual [2]; [7]
  NF-kB SEAP reporter activity: 0.441
RAW-Dual [2]; [8]
  NF-kB SEAP reporter activity: 1.06

## CC(=O)C1CCC2C3CCC4=CC(=O)CCC4(C)C3CCC12C (stereo not drawn) (library stock concentration (final ~1000-fold dilution): 10 mM)
RAW-Dual [1]; agonist: LPS (TLR4) 0.1 ug/mL
  NF-kB SEAP reporter activity: 0.981
RAW-Dual [1]; [4]
  NF-kB SEAP reporter activity: 1.06
RAW-Dual [1]; [5]
  NF-kB SEAP reporter activity: 1.38
RAW-Dual [1]; [6]
  NF-kB SEAP reporter activity: 1.51

## Cc1ccc(/C=N/NC(=O)c2ccccc2Oc2ccccc2)o1
RAW-Dual [2]; [7]
  NF-kB SEAP reporter activity: 0.972
RAW-Dual [2]; [8]
  NF-kB SEAP reporter activity: 1.09

## O=C(N/N=C/c1ccc([N+](=O)[O-])o1)c1ccc(O)cc1 (library stock concentration (final ~1000-fold dilution): 10 mM)
RAW-Dual [3]; agonist: LPS (TLR4) 0.1 ug/mL
  NF-kB SEAP reporter activity: 3.8
RAW-Dual [3]; [4]
  NF-kB SEAP reporter activity: 1.64
RAW-Dual [3]; [5]
  NF-kB SEAP reporter activity: 1.38
RAW-Dual [3]; [6]
  NF-kB SEAP reporter activity: 1.55

## O=C1CN(/N=C/c2ccc([N+](=O)[O-])o2)C(=O)N1
RAW-Dual [2]; [7]
  NF-kB SEAP reporter activity: 0.924
RAW-Dual [2]; [8]
  NF-kB SEAP reporter activity: 0.948

## Cc1ccc(/C=N/NC(=O)c2ccccc2Oc2ccccc2)o1 (library stock concentration (final ~1000-fold dilution): 10 mM)
RAW-Dual [1]; agonist: LPS (TLR4) 0.1 ug/mL
  NF-kB SEAP reporter activity: 1.08
RAW-Dual [1]; [4]
  NF-kB SEAP reporter activity: 0.922
RAW-Dual [1]; [5]
  NF-kB SEAP reporter activity: 0.955
RAW-Dual [1]; [6]
  NF-kB SEAP reporter activity: 1.31

## O=C1CN(/N=C/c2ccc([N+](=O)[O-])o2)C(=O)N1 (library stock concentration (final ~1000-fold dilution): 10 mM)
RAW-Dual [1]; agonist: LPS (TLR4) 0.1 ug/mL
  NF-kB SEAP reporter activity: 1.09
RAW-Dual [1]; [4]
  NF-kB SEAP reporter activity: 0.855
RAW-Dual [1]; [5]
  NF-kB SEAP reporter activity: 1.1
RAW-Dual [1]; [6]
  NF-kB SEAP reporter activity: 1.11

## O=C(N/N=C/c1ccc([N+](=O)[O-])o1)c1ccc(O)cc1
RAW-Dual [2]; [9]
  NF-kB SEAP reporter activity: 2.58
RAW-Dual [2]; [10]
  NF-kB SEAP reporter activity: 2.03

## COC1/C=C\C=C(/C)C(=O)NC2=CC(=O)C(NCCN(C)C)=C(CC(C)CC(OC)C(O)C(C)/C=C(\C)C1OC(N)=O)C2=O.Cl (stereo not drawn) (library stock concentration (final ~1000-fold dilution): 10 mM)
RAW-Dual [1]; agonist: LPS (TLR4) 0.1 ug/mL
  NF-kB SEAP reporter activity: 0.267
RAW-Dual [1]; [4]
  NF-kB SEAP reporter activity: 0.313
RAW-Dual [1]; [5]
  NF-kB SEAP reporter activity: 0.154
RAW-Dual [1]; [6]
  NF-kB SEAP reporter activity: 0.199

## COC1/C=C\C=C(/C)C(=O)NC2=CC(=O)C(NCCN(C)C)=C(CC(C)CC(OC)C(O)C(C)/C=C(\C)C1OC(N)=O)C2=O.Cl (stereo not drawn)
RAW-Dual [2]; [7]
  NF-kB SEAP reporter activity: 0.497
RAW-Dual [2]; [8]
  NF-kB SEAP reporter activity: 0.345

## CC(C)NCC(C(=O)N1CCN(c2ncnc3c2C(C)CC3O)CC1)c1ccc(Cl)cc1 (stereo not drawn)
RAW-Dual [2]; [7]
  NF-kB SEAP reporter activity: 1.27
RAW-Dual [2]; [8]
  NF-kB SEAP reporter activity: 1.13

## CC(C)NCC(C(=O)N1CCN(c2ncnc3c2C(C)CC3O)CC1)c1ccc(Cl)cc1 (stereo not drawn) (library stock concentration (final ~1000-fold dilution): 10 mM)
RAW-Dual [1]; agonist: LPS (TLR4) 0.1 ug/mL
  NF-kB SEAP reporter activity: 0.942
RAW-Dual [1]; [4]
  NF-kB SEAP reporter activity: 0.996
RAW-Dual [1]; [5]
  NF-kB SEAP reporter activity: 1.15
RAW-Dual [1]; [6]
  NF-kB SEAP reporter activity: 1.11

## C=CC(=O)N1CCCC(n2nc(-c3ccc(Oc4ccccc4)cc3)c(C(N)=O)c2N)C1 (stereo not drawn) (library stock concentration (final ~1000-fold dilution): 10 mM)
RAW-Dual [1]; agonist: LPS (TLR4) 0.1 ug/mL
  NF-kB SEAP reporter activity: 0.404
RAW-Dual [1]; [4]
  NF-kB SEAP reporter activity: 0.546
RAW-Dual [1]; [5]
  NF-kB SEAP reporter activity: 0.224
RAW-Dual [1]; [6]
  NF-kB SEAP reporter activity: 0.272

## C=CC(=O)N1CCCC(n2nc(-c3ccc(Oc4ccccc4)cc3)c(C(N)=O)c2N)C1 (stereo not drawn)
RAW-Dual [2]; [7]
  NF-kB SEAP reporter activity: 0.67
RAW-Dual [2]; [8]
  NF-kB SEAP reporter activity: 0.637

## Cl.NC(=O)c1cnc(NC2CCCCC2N)nc1Nc1cccc(-n2nccn2)c1 (stereo not drawn)
RAW-Dual [2]; [9]
  NF-kB SEAP reporter activity: 0.258
RAW-Dual [2]; [10]
  NF-kB SEAP reporter activity: 0.336

## Cl.NC(=O)c1cnc(NC2CCCCC2N)nc1Nc1cccc(-n2nccn2)c1 (stereo not drawn) (library stock concentration (final ~1000-fold dilution): 10 mM)
RAW-Dual [3]; agonist: LPS (TLR4) 0.1 ug/mL
  NF-kB SEAP reporter activity: 0.377
RAW-Dual [3]; [4]
  NF-kB SEAP reporter activity: 0.204
RAW-Dual [3]; [5]
  NF-kB SEAP reporter activity: 0.315
RAW-Dual [3]; [6]
  NF-kB SEAP reporter activity: 0.248

## O=C(/C=C/c1ccc(CN(CCO)CCc2c[nH]c3ccccc23)cc1)NO
RAW-Dual [2]; [9]
  NF-kB SEAP reporter activity: 2.64
RAW-Dual [2]; [10]
  NF-kB SEAP reporter activity: 2.71

## O=C(O)CCc1c[nH]c2ccccc12 (library stock concentration (final ~1000-fold dilution): 10 mM)
RAW-Dual [1]; agonist: LPS (TLR4) 0.1 ug/mL
  NF-kB SEAP reporter activity: 1.08
RAW-Dual [1]; [4]
  NF-kB SEAP reporter activity: 1.06
RAW-Dual [1]; [5]
  NF-kB SEAP reporter activity: 1.03
RAW-Dual [1]; [6]
  NF-kB SEAP reporter activity: 0.898

## O=C(/C=C/c1ccc(CN(CCO)CCc2c[nH]c3ccccc23)cc1)NO (library stock concentration (final ~1000-fold dilution): 10 mM)
RAW-Dual [3]; agonist: LPS (TLR4) 0.1 ug/mL
  NF-kB SEAP reporter activity: 5.57
RAW-Dual [3]; [4]
  NF-kB SEAP reporter activity: 1.51
RAW-Dual [3]; [5]
  NF-kB SEAP reporter activity: 1.46
RAW-Dual [3]; [6]
  NF-kB SEAP reporter activity: 1.68

## O=C(O)CCc1c[nH]c2ccccc12
RAW-Dual [2]; [7]
  NF-kB SEAP reporter activity: 0.934
RAW-Dual [2]; [8]
  NF-kB SEAP reporter activity: 0.964

## OCc1c[nH]c2ccccc12
RAW-Dual [2]; [8]
  NF-kB SEAP reporter activity: 1.03

## OCc1c[nH]c2ccccc12 (library stock concentration (final ~1000-fold dilution): 10 mM)
RAW-Dual [1]; agonist: LPS (TLR4) 0.1 ug/mL
  NF-kB SEAP reporter activity: 1.1 and 1.21
RAW-Dual [1]; [4]
  NF-kB SEAP reporter activity: 0.998 and 1.05
RAW-Dual [1]; [5]
  NF-kB SEAP reporter activity: 1.03 and 1
RAW-Dual [1]; [6]
  NF-kB SEAP reporter activity: 1.29 and 1.17
